# Bioassay records as filed in PubChem BioAssay.
# This is a sample that favours compounds with a hit; in the whole collection about 3.6% have one here.
# mHTT-CaM PPI inh = mutant huntingtin-calmodulin interaction inhibitors – biochemical, AlphaScreen, primary screen; P42858; AlphaScreen His-mHTT/GST-CaM binding, luminescence; inhibition, % at 15 µM; actives 3.6% (n = 190,000); AID 1671202, 2021;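 note: 0% = both proteins with DMSO and 100% = one protein alone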
# Pf apPOL inh = Pf-apPOL inhibitors, biochemical, fluorescence; Plasmodium falciparum apicoplast DNA polymerase (apPOL); Recombinant Pf-apPOL, molecular beacon fluorescence, 1.5 h; inhibition, % at 10 µM; AID 1794808, 2022; actives 0.25% (n = 210,000)
# * hit, by the source's call; i = inactive; x = no result given; + = active, no number. Cut-off read from the data, not from the text of the source: active = inhibition above about 50%; inactive = the rest.
SMILES,mHTT-CaM PPI inh,Pf apPOL inh
COc1ccc(OC)c(C=C2Oc3c(CN4CCCC4)c(O)cc(C)c3C2=O)c1,16,-5
Cc1cc(C)n(-c2ccnc(N3CCSCC3)n2)n1,1,0
CCCn1ccc2oc(C)c(C(=O)N3CCN(c4cccc(C)c4)CC3)c2c1=O,67*,0
Cc1cccc(S(=O)(=O)N2CCc3nc[nH]c3C2)c1,0,-2
CC1(C)CC(=O)C2=C(C1)Nc1ccccc1NC2c1ccc(Cl)c(Cl)c1 (stereo not drawn),66*,0
N#CC1=C(S)NC(O)(c2ccccc2)C([n+]2cccc3cc(Cl)ccc32)C1c1cccnc1 (stereo not drawn),59*,-4
COc1ccccc1Nc1nc(-c2ccncc2)cs1,11,1
COc1ccc(-c2coc3c4c(ccc3c2=O)OCN(C2CC2)C4)cc1OC,-2,-10
O=C1OCCN1C(=O)[C@H]1[C@H](c2ccc([N+](=O)[O-])cc2)C(c2ccccc2)=NN1c1ccc(Br)cc1,50,-6
O=C(COc1ccccc1)NC(c1ccccc1)c1cc(Cl)c2cccnc2c1O (stereo not drawn),100*,-2
CCC(=O)Nc1cccc(-c2noc(C3CCN(C(=O)c4cccs4)CC3)n2)c1,14,3
COc1cccc(CN2CCc3c(cc(C(=O)NCc4ccccc4OC)n3C)C2)c1,40,-2
CCN1CCN(CC(=O)N2N=C(c3ccc(C)c(C)c3)CC2c2cccn2C)CC1 (stereo not drawn),99*,1
CCC1=NN(C(=O)c2ccccc2O)C(O)(c2ccc(Br)cc2)C1 (stereo not drawn),91*,-2
C=CCNc1nc(-c2c(C)nc3ccccn23)cs1,9,14
O=C(NCC1CCCO1)c1ccc(NC(=O)C2CCC2)cc1N1CCCCC1 (stereo not drawn),3,-2
COc1ccc(C2=NN(C(=O)CN(C)C(C)=O)C(c3ccc(C)cc3)C2)cc1 (stereo not drawn),23,-8
Cc1cccc(S(=O)(=O)N2CC3CN(C(=O)C4CCCO4)CC(C2)O3)c1 (stereo not drawn),-4,-3
O=C(CCC1CCCN(C(=O)Nc2ccccc2)C1)NCc1ccccc1Cl (stereo not drawn),4,0
CC(C)Cc1nc(SCC(=O)Nc2ccccc2)n[nH]1,-4,2
CCOc1ccc(S(=O)(=O)N=C2C=C(Nc3cccc(C)c3)C(=O)c3ccccc32)cc1,82*,2
COc1ccc([C@H]2C[C@H](O)[C@@H](n3cc(COC(=O)c4ccccc4)nn3)CN2Cc2cccs2)cc1,90*,2
C=CCn1c(C(=O)NCc2ccccn2)cc2sc(C)cc21,56*,-2
O=C(NCCc1csc(C2CCN(C(=O)c3ccoc3)CC2)n1)C1CC1,10,1
O=C(/C=C/c1ccccc1)Nc1c2c(nn1-c1ccc([N+](=O)[O-])cc1)CSC2,56*,-10
SMILES,mHTT-CaM PPI inh,Pf apPOL inh
COc1ccc(-c2ncc(NC(=O)C(C)C)cn2)cc1,-3,0
CCN(CC)c1ccc(/C=C2/C(=O)ON=C2C)cc1,50*,0
COc1cc(C(C[N+](=O)[O-])c2c(C)[nH]c3ccccc23)cc(OC)c1OC (stereo not drawn),42,7
O=C(/C=C/c1ccco1)Nc1ccc(NC(=O)c2cccs2)cc1,14,1
COc1ccc(-c2cn3ccn(-c4ccc(C)c(Cl)c4)c(=O)c3n2)cc1OC,18,17
CCc1ccc(CNC(=O)C2c3cc(OC)c(OC)cc3C(=O)N3CCc4ccccc4C23)cc1 (stereo not drawn),10,1
CC1C(=NO)C(C)C(c2ccc(N(C)C)cc2)NC1c1ccc(N(C)C)cc1 (stereo not drawn),76*,-11
COCC(=O)N1CCCC2(C1)Nc1ccccc1NC2=NC(C)(C)C (stereo not drawn),64*,0
CCOc1ccc(C(=O)N2CCC3(CC2)NC(=O)c2cc(C)ccc2N3CC)cc1,6,2
Cc1[nH]c2ccccc2c1CCNC(=O)NS(=O)(=O)Oc1ccc(Cl)cc1,3,-3
COc1ccc(NC(=O)C(NC(=O)/C=C/c2ccc3c(c2)OCO3)c2ccc(OC)cc2)cc1 (stereo not drawn),11,-4
COc1ccc(C2/C=C\CN(S(=O)(=O)c3ccc(-c4ccccc4)cc3)CC(=O)N2Cc2ccc(F)cc2)cc1 (stereo not drawn),-3,-1
Cc1ccc(C2CC(C(F)(F)F)n3nc(C(=O)Nc4cccc(CCC#N)c4)cc3N2)cc1 (stereo not drawn),18,-1
CC1=C(Br)C(=O)c2ccccc2C1=O,17,-4
O=C(COc1ccc(F)cc1)N1CCN(C(=O)COc2ccc(F)cc2)CC1,-2,7
Cc1ccc(N2CCC(NC(=O)c3ccccc3)C2=O)cc1 (stereo not drawn),-3,-1
O=C(O)c1ccc(-c2nc3ccc(-c4ccc5nc(-c6ccc(C(=O)O)cc6)[nH]c5c4)cc3[nH]2)cc1,x,86*
CC(=O)NC1=NC(=O)/C(=C/c2ccc(F)cc2)S1,-6,-4
COc1ccc(NC(=O)COc2cc(C)nc(-c3ccc(F)cc3)n2)cc1OC,-11,-12
